Results filed as inconclusive are left out. A call without a number means that no potency is given here. Calls of active or inactive are those of the source. Calls follow the shape of the full dose curve.
assay: Primary qHTS for inhibitors of MERS-S pseudo-typed particle cell entry (AID 1479149); conditions: MERS-S pseudotyped particle entry, luciferase; series mostly up to 57.1 µM; also: nearly all actives have a fitted effect of over 60% in size; also: potency is read from the fitted curve at half-maximal effect

Row | SMILES | Potency
1 | C[C@H](N)[C@H](O)c1cccc(O)c1 | inactive
2 | NC(=O)CC[C@@H](N)C(=O)O | inactive
3 | CC(=O)/C=C/C=C1/C2CCC(C2)C1(C)C (stereo not given) | inactive
4 | NCCc1cnc[nH]1 | inactive
5 | Nc1ccc(C(=O)NCC(=O)O)cc1 | inactive
6 | COC(=O)Nc1nc2ccc(S(=O)c3ccccc3)cc2[nH]1 (stereo not given) | inactive
7 | Cc1ncc(CSSCc2cnc(C)c(O)c2CO)c(CO)c1O | inactive
8 | CC(C)(C)NCC(O)COc1cccc2c1CCC(=O)N2 (stereo not given) | inactive
9 | CCN[C@H]1C[C@H](C)S(=O)(=O)c2sc(S(N)(=O)=O)cc21 | inactive
10 | COc1ccc(CN(CCN(C)C)c2ccccn2)cc1 | inactive
11 | c1ccc(CN(CC2=NCCN2)c2ccccc2)cc1 | inactive
12 | C#C[C@]1(O)C=C[C@H]2[C@@H]3CCC4=CC(=O)CC[C@@H]4[C@H]3CC[C@@]21CC | inactive
13 | C[C@H](N)C(=O)N[C@@H](C)C(=O)NC1[C@H]2CN(c3nc4c(cc3F)c(=O)c(C(=O)O)cn4-c3ccc(F)cc3F)C[C@@H]12 (stereo not given in full) | inactive
14 | O=C(O)COC(=O)Cc1ccccc1Nc1c(Cl)cccc1Cl | inactive
15 | CC(=O)Oc1ccc(C(=C2CCCCC2)c2ccc(OC(C)=O)cc2)cc1 | inactive
16 | C[C@H]1C[C@H]2[C@@H]3CCC4=CC(=O)C=C[C@]4(C)[C@H]3C(=O)C[C@]2(C)[C@@]1(O)C(=O)CO | inactive
17 | Cc1ccc(=O)n(-c2ccccc2)c1 | inactive
18 | CC(=O)N[C@H]1[C@H]([C@H](O)[C@H](O)CO)OC(C(=O)O)=C[C@@H]1N=C(N)N | inactive
19 | CC(=O)Oc1ccc(C(c2ccc(OC(C)=O)cc2)c2ccccn2)cc1 | inactive
20 | C[C@H]1O[C@@H](O[C@H]2CC[C@@]3(C)[C@H](CC[C@@H]4[C@@H]3C[C@@H](O)[C@]3(C)[C@@H](C5=CC(=O)OC5)CC[C@]43O)C2)C[C@H](O)[C@@H]1O[C@H]1C[C@H](O)[C@H](O[C@H]2C[C@H](O)[C@H](O[C@@H]3O[C@H](CO)[C@@H](O)[C@H](O)[C@H]3O)[C@@H](C)O2)[C@@H](C)O1 | inactive
21 | CCOC(=O)n1ccn(C)c1=S | inactive
22 | Cc1[nH]c(=O)c(C#N)cc1-c1ccc2nccn2c1 | inactive
23 | CCOC(=O)C(C)(C)Oc1ccc(Cl)cc1 | inactive
24 | O=c1[nH]cnc2c1ncn2[C@@H]1O[C@H](CO)[C@@H](O)[C@H]1O | inactive
25 | CCCCCCCCCCCCCCCC[n+]1ccccc1 | 7.08 µM (active)
26 | O=C(CCCCC(=O)Nc1c(I)cc(I)c(C(=O)O)c1I)Nc1c(I)cc(I)c(C(=O)O)c1I | inactive
27 | CC(O)COc1ccccc1 (stereo not given) | inactive
28 | CC(C)NCC(O)COc1ccc(COCCOC(C)C)cc1 (stereo not given) | inactive

assay: Primary qHTS for Vero E6 cytotoxicity: counterscreen for inhibitors of SARS-S pseudo-typed particle cell entry (AID 1479150); conditions: cell viability; series mostly up to 57.1 µM

Row | SMILES | Potency
29 | C=CC[C@]1(O)CC[C@H]2[C@@H]3CCC4=CC(=O)CCC4=C3C=C[C@@]21C | inactive
30 | C[C@H](N)[C@H](O)c1cccc(O)c1 | inactive
31 | NC(=O)CC[C@@H](N)C(=O)O | inactive
32 | CC(=O)/C=C/C=C1/C2CCC(C2)C1(C)C (stereo not given) | inactive
33 | NCCc1cnc[nH]1 | inactive
34 | Nc1ccc(C(=O)NCC(=O)O)cc1 | inactive
35 | Cc1ncc(CSSCc2cnc(C)c(O)c2CO)c(CO)c1O | inactive
36 | CC(C)(C)NCC(O)COc1cccc2c1CCC(=O)N2 (stereo not given) | inactive
37 | CCN[C@H]1C[C@H](C)S(=O)(=O)c2sc(S(N)(=O)=O)cc21 | inactive
38 | COc1ccc(CN(CCN(C)C)c2ccccn2)cc1 | inactive
39 | c1ccc(CN(CC2=NCCN2)c2ccccc2)cc1 | inactive
40 | C#C[C@]1(O)C=C[C@H]2[C@@H]3CCC4=CC(=O)CC[C@@H]4[C@H]3CC[C@@]21CC | inactive
41 | C[C@H](N)C(=O)N[C@@H](C)C(=O)NC1[C@H]2CN(c3nc4c(cc3F)c(=O)c(C(=O)O)cn4-c3ccc(F)cc3F)C[C@@H]12 (stereo not given in full) | inactive
42 | O=C(O)COC(=O)Cc1ccccc1Nc1c(Cl)cccc1Cl | inactive
43 | CC(=O)Oc1ccc(C(=C2CCCCC2)c2ccc(OC(C)=O)cc2)cc1 | inactive
44 | C[C@H]1C[C@H]2[C@@H]3CCC4=CC(=O)C=C[C@]4(C)[C@H]3C(=O)C[C@]2(C)[C@@]1(O)C(=O)CO | inactive
45 | Cc1ccc(=O)n(-c2ccccc2)c1 | inactive
46 | CC(=O)N[C@H]1[C@H]([C@H](O)[C@H](O)CO)OC(C(=O)O)=C[C@@H]1N=C(N)N | inactive
47 | O=C(NC(=O)c1c(F)cccc1F)Nc1cc(Cl)c(OC(F)(F)C(F)C(F)(F)F)cc1Cl (stereo not given) | inactive
48 | CCOC(=O)n1ccn(C)c1=S | inactive
49 | Cc1[nH]c(=O)c(C#N)cc1-c1ccc2nccn2c1 | inactive
50 | CCOC(=O)C(C)(C)Oc1ccc(Cl)cc1 | inactive
51 | O=c1[nH]cnc2c1ncn2[C@@H]1O[C@H](CO)[C@@H](O)[C@H]1O | inactive
52 | O=C(CCCCC(=O)Nc1c(I)cc(I)c(C(=O)O)c1I)Nc1c(I)cc(I)c(C(=O)O)c1I | inactive
53 | CC(C(O)c1ccccc1)N(C)C/C=C/c1ccccc1 (stereo not given) | inactive
54 | CC(O)COc1ccccc1 (stereo not given) | inactive
55 | CC(C)NCC(O)COc1ccc(COCCOC(C)C)cc1 (stereo not given) | inactive
